The source of these data is the supplement of paper PMC6555819.

Holding throughout (experiment): PBM binding z-score (relative to random genomic background probes); higher = stronger binding; sequences stand for … in GC…GCGATTGACAGCGTAGAATGAAGG
Experiment [1] relates to FXR:RXRa (NR concentration 270 nM, RXRa partner concentration 90 nM). In a few lines: (§1)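 The probes on custom Agilent 4×180K protein-binding microarrays were double-stranded, with 34-nt variable regions bearing direct-repeat seeds, single-nucleotide variants, half-site ablations and random human genomic background sequences. Incubation lasted 1 h with ligand-free nuclear receptor dimers in PBS pH 7.4, 2% milk, 0.02% Triton X-100, 1 mM DTT, 0.2 mg/mL BSA and 0.4 mg/ml salmon testes DNA. Antibodies against each partner (one per run) detected bound dimers, and fluorescence scans were regression-normalized. Binding z-scores take the random background probes as reference.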

In experiment [2] the test system is LXRa:RXRa (NR concentration 270 nM, RXRa partner concentration 90 nM). In a few lines:
as §1

In experiment [3] the test system is LXRa homodimer (NR concentration 270 nM). In a few lines: as §1
For experiment [4], the system named is LXRb:RXRa (NR concentration 270 nM, RXRa partner concentration 90 nM). In a few lines:
as §1

The subject of experiment [5] is LXRb homodimer (NR concentration 270 nM). The essentials: as §1
In experiment [6] the test system is PPARa:RXRa (NR concentration 270 nM, RXRa partner concentration 90 nM). In a few lines: as §1
The test system of experiment [7] is PPARg:RXRa (NR concentration 180 nM, RXRa partner concentration 90 nM). The essentials: as §1
Experiment [8] has as its system PPARg:RXRa 270nM:90nM, anti-RXR (NR concentration 270 nM, RXRa partner concentration 90 nM). The essentials: as §1
The test system of experiment [9] is PPARg:RXRa 30nM:10nM, anti-RXR (NR concentration 30 nM, RXRa partner concentration 10 nM). The essentials:
as §1

Experiment [10] deals with PPARg:RXRa 90nM:30nM, anti-RXR (NR concentration 90 nM, RXRa partner concentration 30 nM). In a few lines: as §1
The test system of experiment [11] is PPARg:RXRa DBDmut IVT, anti-RXR (DBD mutation: RXRa K156A/R161A, NR concentration 270 nM, RXRa partner concentration 90 nM). The essentials: as §1
Experiment [12] has as its system PPARg:RXRa IVT, anti-PPARg (NR concentration 270 nM, RXRa partner concentration 90 nM). The essentials:
as §1

The subject of experiment [13] is PPARg DBDmut:RXRa IVT, anti-PPARg (DBD mutation: PPARg1 K132A/R137A, NR concentration 270 nM, RXRa partner concentration 90 nM). The essentials:
as §1

The test system of experiment [14] is PPARg DBDmut IVT, anti-PPARg (DBD mutation: PPARg1 K132A/R137A, NR concentration 270 nM). The essentials: as §1
For experiment [15], the system named is PPARg homodimer (NR concentration 180 nM). The essentials: as §1
Experiment [16] deals with PXR:RXRa (NR concentration 270 nM, RXRa partner concentration 90 nM). In a few lines: as §1
For experiment [17], the system named is PXR homodimer (NR concentration 270 nM). In a few lines: as §1
Experiment [18] deals with RARa:RXR (NR concentration 270 nM, RXRa partner concentration 90 nM). In a few lines: as §1
Experiment [19] concerns RARa homodimer (NR concentration 270 nM). In a few lines: as §1
Experiment [20] has as its system RARb:RXRa (NR concentration 270 nM, RXRa partner concentration 90 nM). The essentials: as §1

Consider ATCTCTAGGTAACAAGTTCAGTGAGAGAGAGGAC, for which the PBM binding z-score was 0.938 in experiment [1]; 0.818 in experiment [2]; 0.556 in experiment [3]; 0.613 in [4]; 1.01 in experiment [5]; 1.54 in experiment [6]. Besides, the PBM binding z-score in experiment [7] was found to be 1.41; in [8], 2.15; in experiment [9] it was 0.897; in experiment [10], 1.64; in [11] it was 3.21; in experiment [12], 3.22. The PBM binding z-score is 1.3 in experiment [13]; 1.5 in experiment [14]; 1.39 in [15]; 1.73 in experiment [16]; 1.77 in experiment [17]; 0.827 in experiment [18]. The figures for the PBM binding z-score in experiment [19] and in experiment [20] were 1.3 and 1.75, respectively.

In the case of CCTAGTTGGTCAGGAGGTCACACATCGGATATGA, the PBM binding z-score in experiment [1] came to 3.47; in experiment [2] it was 3.35; in experiment [3], 2.05; in experiment [4] it was 3.2; in [5] it was 0.972; in [6] it was 4.03. Moreover, the PBM binding z-score is 3.29 in experiment [7]; 3.64 in experiment [8]; 1.24 in [9]; 2.91 in experiment [10]; 1.56 in experiment [11]; 3.61 in experiment [12]. Moreover, the PBM binding z-score in experiment [13] came out at 1.34; in [14], 0.678; in [15] it was 3.07; in experiment [16], 4.1; in [17], 1.36; in experiment [18], 4.37. Further, the PBM binding z-score in [19] was 1.58; in experiment [20], 3.71.

Consider ATCTCTAGGAAACAAGTTCAGTGAAAGAGAGGAC, for which the PBM binding z-score amounted to 0.431 in [1]; 0.902 in [2]; 0.383 in [3]; 0.587 in [4]; 0.528 in experiment [5]; 0.467 in experiment [6]. Besides, the PBM binding z-score in experiment [7] is 0.409; in experiment [8], 0.0222; in [9], 0.37; in experiment [10], -0.00536; in [11], -0.477; in experiment [12] it was 0.373. Moreover, the PBM binding z-score in experiment [13] stood at 0.113; in [14] it was 0.509; in experiment [15], 0.901; in experiment [16], 1.24; in experiment [17], 1.82; in experiment [18] it was 0.58. Also, the PBM binding z-score in [19] was found to be 0.878; in [20], 1.17.

As to CCTACCGGGCCATCAGGTCATTGATATCAACGTT, the PBM binding z-score in [1] stood at 1.4; in experiment [2] it was 1.26; in experiment [3] it was 1.91; in experiment [4], 1.66; in [5], 0.209; in experiment [6], 1.93. Further, the PBM binding z-score is 0.875 in experiment [7]; 1.59 in [8]; -0.00582 in experiment [9]; 1.09 in [10]; 0.52 in experiment [11]; 1.97 in experiment [12]. In addition, the PBM binding z-score in experiment [13] was -0.847; in [14], -0.348; in experiment [15], 1.25; in experiment [16], 1.64; in experiment [17], 0.864; in experiment [18], 1.95. Moreover, the PBM binding z-score is 0.127 in experiment [19] and 2.21 in experiment [20].

For the sequence CCTATTAGTTGACCATAGGGGCAACCGAAGCTCG, the PBM binding z-score was 0.589 in [1]; 0.362 in experiment [2]; 0.304 in experiment [3]; 0.153 in experiment [4]; 0.195 in experiment [5]; 0.245 in experiment [6]. Moreover, the PBM binding z-score in [7] is 0.395; in experiment [8], 0.309; in experiment [9], -0.142; in experiment [10] it was 0.113; in [11], 0.502; in experiment [12], 0.611. Moreover, the PBM binding z-score is 0.353 in [13]; -0.128 in experiment [14]; 1.32 in experiment [15]; 0.256 in experiment [16]; 0.563 in experiment [17]; 0.446 in experiment [18]. Also, the PBM binding z-score in [19] stood at 1.9; in experiment [20] it was 0.983.

For the sequence GATACAGGGTCAAGGCCAGCGTACGCGTATTGAT, the PBM binding z-score is 6.93 in [1]; 4.12 in experiment [2]; 0.203 in experiment [3]; 3.86 in [4]; -0.187 in experiment [5]; 5.63 in experiment [6]. For the same sequence, the PBM binding z-score in experiment [7] was found to be 5.9; in experiment [8] it was 5.32; in experiment [9] it was 2.19; in [10] it was 4.12; in experiment [11], 2.09; in [12], 3.85. The PBM binding z-score in experiment [13] was 0.49; in experiment [14], -0.316; in experiment [15], 2.29; in experiment [16], 3.48; in experiment [17], 0.372; in [18], 4.36. The PBM binding z-score in experiment [19] was 1.03; in experiment [20], 4.52.

With CGTCCAAGGTCAATGCTGGGTCAGTGAAAGCATT, the PBM binding z-score is 6.49 in experiment [1]; 4.95 in [2]; 0.942 in experiment [3]; 3.75 in experiment [4]; 0.628 in [5]; 5.14 in experiment [6]. The PBM binding z-score in [7] stood at 3.82; in experiment [8] it was 4.53; in experiment [9], 1.09; in [10], 3.07; in experiment [11] it was 3.06; in experiment [12], 3.71. Moreover, the PBM binding z-score is -0.934 in experiment [13]; -0.907 in experiment [14]; 4.17 in experiment [15]; 4.66 in [16]; 1.2 in experiment [17]; 5.52 in experiment [18]. Moreover, the results for the PBM binding z-score in experiment [19] and in [20] were 0.99 and 5.31, respectively.
